Screening results deposited in PubChem by several laboratories.
Rtt109 HAT inh – blocks Candida albicans Rtt109/Vps75 acetyltransferase activity; purified Rtt109/Vps75, ThioGlo CoA-SH fluorescence, 4 h; Q5AAJ8; 330,000 tested, 0.16% active; inhibition, % at 34.9 µM;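 active = inhibition of at least 50% in every replicate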
Target sequence (Q5AAJ8 whole entry, looked up): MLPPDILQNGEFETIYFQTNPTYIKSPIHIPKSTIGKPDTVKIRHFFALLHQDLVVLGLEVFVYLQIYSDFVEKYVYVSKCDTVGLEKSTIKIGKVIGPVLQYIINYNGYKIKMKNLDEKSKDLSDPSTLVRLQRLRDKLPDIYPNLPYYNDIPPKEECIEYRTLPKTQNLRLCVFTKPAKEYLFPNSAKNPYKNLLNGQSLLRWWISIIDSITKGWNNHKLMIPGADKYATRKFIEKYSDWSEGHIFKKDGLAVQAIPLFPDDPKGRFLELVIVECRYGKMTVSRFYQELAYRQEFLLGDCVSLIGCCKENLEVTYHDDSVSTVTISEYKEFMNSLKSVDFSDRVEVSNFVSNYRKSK
LANA-H2A inh – blocks KSHV LANA binding to histone H2A/H2B. Q9QR71. cell-free LANA-H2A/H2B peptide, fluorescence polarization. inhibition, % (test concentration not listed). 320,000 tested, 0.6% active; in the data active = inhibition mostly above about 10%, no sharp cut-off; inactive = mostly below about 6.7%
rCAG binder – r(CAG) repeat RNA binding | TO-PRO-1 dye displacement fluorescence | inhibition, % at 3 µM | 370,000 tested, 1.3% active;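 active = inhibition above the plate cutoff, the mean of all test compounds on that plate plus 3 SD, cut at about 35% in these data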;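 also: higher means more dye released from RNA so lower well fluorescence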
PRMT1 FP inh – blocks human protein arginine methyltransferase 1 | Q99873 | recombinant PRMT1, activity-based probe fluorescence polarization | inhibition, % at 2.79 µM | 370,000 tested, 1.3% active;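 active = inhibition above about 21% made by adding two undisclosed values, limit read from the data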
Target sequence (Q99873 whole entry, looked up): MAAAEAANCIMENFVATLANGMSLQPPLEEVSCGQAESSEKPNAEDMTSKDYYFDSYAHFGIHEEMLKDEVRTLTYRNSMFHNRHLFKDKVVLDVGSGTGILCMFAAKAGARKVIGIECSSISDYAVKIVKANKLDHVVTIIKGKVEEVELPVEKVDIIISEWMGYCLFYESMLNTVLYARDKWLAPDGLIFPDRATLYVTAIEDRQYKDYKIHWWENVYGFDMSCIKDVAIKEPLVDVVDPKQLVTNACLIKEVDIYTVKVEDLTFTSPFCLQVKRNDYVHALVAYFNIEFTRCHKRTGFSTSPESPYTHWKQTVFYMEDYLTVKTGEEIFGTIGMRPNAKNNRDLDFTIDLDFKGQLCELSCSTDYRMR
ABHD5-PLIN5 inh – blocks binding of human ABHD5 to perilipin-5. Q00G26+Q8WTS1. 360,000 tested, 0.78% active. Split G. princeps luciferase complementation, luminescence, 4 h. inhibition, % at 4 µM;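 active = inhibition above the mean inhibition across every tested compound plus 3 SD, cut at about 22% in these data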
ALR H2O2 inh – blocks human ALR sulfhydryl oxidase activity | P55789 | purified ALR, DTT oxidation, H2O2 HRP-luminol luminescence | inhibition, % (test concentration not listed) | 290,000 tested, 3.8% active | AID 485317;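 active = mean replicate inhibition above about 79%, with every replicate also reaching it, limit read from the data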
rCAG bind conf – r(CAG) RNA repeat binding, confirmation; shares compounds with rCAG binder; inhibition, % at 3 µM; 4,300 tested, 70% active; TO-PRO-1 dye displacement fluorescence;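 active = inhibition above a per-plate cutoff, the mean inhibition of sample wells plus 3 SD, cut at about 35% in these data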;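 also: loss of TO-PRO-1 fluorescence as compound displaces dye from 1x1 AA loop RNA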
DNA CAG counter – counter-screen for rCAG RNA binders: DNA CAG dye complex inhibitors; shares compounds with rCAG binder; d(CAG) DNA oligo TO-PRO-1 dye displacement, fluorescence; inhibition, % at 3 µM; 4,300 tested, 94% active; AID 652068;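 active = inhibition above its plate's cutoff, the mean test-well inhibition plus 3 SD, cut at about 4.8% in these data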;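 also: hits displace the dye from DNA and so lower well fluorescence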
Each line names hits and unclear results; the compound was inactive in the other large screens (follow-up assays come after a bar, where shown). In the library only some 5.9% were active in any assay of this set; here they are far more common.

Cc1cc(NS(=O)(=O)c2ccc(NC(=O)CSc3nc4sc(C)c(C)c4c(=O)n3Cc3ccco3)cc2)nc(C)n1	rCAG binder 68, PRMT1 FP inh 24 (no result: Rtt109 HAT inh, LANA-H2A inh, ABHD5-PLIN5 inh, ALR H2O2 inh) | rCAG bind conf 63 | DNA CAG counter 27
O=C(NNC(=S)Nc1cccc(C(F)(F)F)c1)c1cccc(Cl)c1	rCAG binder 46.9 | rCAG bind conf 47.9 | DNA CAG counter 14.1
O=[N+]([O-])c1cc(/C=N\Nc2nc(-c3ccccc3)cs2)ccc1O	rCAG binder 65.6 | rCAG bind conf 53.8 | DNA CAG counter 22.9
C/C(=N/NC(=O)c1sc(NS(=O)(=O)c2ccccc2)nc1C)c1sc(N)nc1C	rCAG binder 79 | rCAG bind conf inactive | DNA CAG counter inactive
CSc1ccc(OC2(C)CCN(Cc3ccc4c(c3)OCCO4)C2)cc1 (stereo not drawn)	none (no result: Rtt109 HAT inh, LANA-H2A inh, ALR H2O2 inh)
Cc1c(NC(=O)c2cc3ccccc3o2)cccc1-n1cnnn1	none (no result: Rtt109 HAT inh, LANA-H2A inh, ALR H2O2 inh)
Cc1ccc(S(=O)(=O)N(CC(=O)Nc2ccccc2C(=O)O)c2ccccc2C)cc1	rCAG binder 58 | rCAG bind conf 50 | DNA CAG counter 15
O=C(CSc1ccc([N+](=O)[O-])cc1)Nc1cccc(S(=O)(=O)Nc2ccccc2F)c1	rCAG binder 49.9 | rCAG bind conf 37.1 | DNA CAG counter 12.6
CCCCC[C@H](C)N1C[C@H](COCc2ccccc2)Oc2cc(N3CCC[C@H]3COC)ccc2S1(=O)=O	none (no result: Rtt109 HAT inh, LANA-H2A inh, ALR H2O2 inh)
COc1cc(/C=C2/C(=O)N(c3ccc(C)c(C)c3)N=C2C)cc([N+](=O)[O-])c1O	rCAG binder 37 | rCAG bind conf 46 | DNA CAG counter 12
COc1ccc(-c2coc3c(C(=O)NCC4CCOCC4)cccc23)c(C)c1	none (no result: Rtt109 HAT inh, LANA-H2A inh, ALR H2O2 inh)
CCCCc1cc(=O)oc2cc(C)cc(OCC(=O)N[C@@H](CSCc3ccccc3)C(=O)O)c12	rCAG binder 39 | rCAG bind conf 47 | DNA CAG counter 12
CC1=Nc2ccccc2/C1=C\c1sc(Nc2ccc(C)cc2)nc1O	none (no result: ALR H2O2 inh)
CC(C)Cc1csc(NC(=O)c2ccc(F)cc2)c1C(=O)O	rCAG binder 35 | rCAG bind conf inactive | DNA CAG counter inactive
CCCCCCCCN1CCS(=O)(=O)N(Cc2ccc(F)cc2)C(C(=O)OC)C1 (stereo not drawn)	none (no result: Rtt109 HAT inh, LANA-H2A inh, ABHD5-PLIN5 inh, ALR H2O2 inh)
CCOC(=O)C1=C(C)N=c2sc(=Cc3cc(Cl)c(OCC(=O)O)c(Cl)c3)c(=O)n2C1c1cccc(OC)c1 (stereo not drawn)	rCAG binder 50 (no result: Rtt109 HAT inh, LANA-H2A inh, ALR H2O2 inh) | rCAG bind conf 85 | DNA CAG counter 54
CCOC(=O)c1cc(OC(=O)c2cccc([N+](=O)[O-])c2)n(-c2ccccc2)n1	rCAG binder 35 | rCAG bind conf inactive | DNA CAG counter inactive
O=C(Nc1cccc(-c2nc3ccccc3c(=O)o2)c1)c1ccccc1	rCAG binder 36.1 (no result: ALR H2O2 inh) | rCAG bind conf inactive | DNA CAG counter inactive
CCn1c(SCC(=O)Nc2ccc(S(=O)(=O)Nc3cc(C)nc(C)n3)cc2)nc2sc(C)c(C)c2c1=O	rCAG binder 53 (no result: Rtt109 HAT inh, LANA-H2A inh, ABHD5-PLIN5 inh, ALR H2O2 inh) | rCAG bind conf inactive | DNA CAG counter 11
CCOC(=O)[C@]12CCCC=C1N(Cc1ccco1)C(=O)[C@H](CC(=O)NCc1cccc(C(F)(F)F)c1)C2	none (no result: Rtt109 HAT inh, LANA-H2A inh, ALR H2O2 inh)
O=C(CC[C@H]1O[C@@H](n2ccc(=O)[nH]c2=O)[C@H](O)[C@@H]1O)NCCN1CCOCC1	none (no result: Rtt109 HAT inh, LANA-H2A inh, ALR H2O2 inh)
O=C1NC(=S)S/C1=C\c1cc2ccccc2nc1N1CCCCC1	rCAG binder 37.0, ALR H2O2 inh 97.0 | rCAG bind conf 86.8 | DNA CAG counter 60.9
Cc1cc(Cl)ccc1NC(=S)N1CCN(C(=O)C2CCCO2)CC1 (stereo not drawn)	none (no result: ALR H2O2 inh)
Cc1cc(OCC(=O)NNC(=S)NC(=O)c2cccs2)ccc1Cl	none
Cc1ccc(C(=O)Nc2nnc(NC(=S)Nc3ccccc3)s2)cc1	rCAG binder 70 | rCAG bind conf 39 | DNA CAG counter 30
CCc1nnc(NS(=O)(=O)c2ccc(NC(=S)NC(=O)c3ccc(OC)c(OC)c3)cc2)s1	rCAG binder 68 (no result: Rtt109 HAT inh) | rCAG bind conf 68 | DNA CAG counter 32
COC(=O)c1ccc(NC(=O)CSc2nnc(C)n2-c2ccccc2)cc1	none
COc1ccc([C@H]2C(C#N)=C([S-])N[C@](C)(O)[C@@H]2[n+]2ccccc2)cc1	none (no result: Rtt109 HAT inh, LANA-H2A inh, ALR H2O2 inh)
CCOC(=O)c1c(NC(=O)c2ccccc2C(=O)O)sc2c1CCC2	rCAG binder 47 | rCAG bind conf inactive | DNA CAG counter 7.3
CCOC(=O)C1=C(C)N=c2s/c(=C\c3ccc(OCC(=O)O)cc3)c(=O)n2C1c1ccc(OC(C)C)cc1 (stereo not drawn)	Rtt109 HAT inh inconclusive, rCAG binder 64, PRMT1 FP inh 30, ALR H2O2 inh inconclusive | rCAG bind conf 85 | DNA CAG counter 55
CCOC(=O)c1c(N2C(=O)C3C4C=CC(C4)C3C2=O)sc2c1CCC(C)C2 (stereo not drawn)	none
COc1ccc(CCC(=O)NNC(=O)Nc2ccc(OC)c(OC)c2)cc1	none
O=C(OCCC12CC3CC(CC(C3)C1)C2)c1ccc(NCc2cc(O)ccc2O)cc1	rCAG binder 36 (no result: LANA-H2A inh, ALR H2O2 inh) | rCAG bind conf inactive | DNA CAG counter 11
Cc1cccc(NC(=O)CC(=O)Nc2cccc(C)c2)c1	none
CN(C)c1ccc(O)c2c1CC1CC3[C@@H](N(C)C)C(=O)C(C(N)=O)=C(O)[C@]3(O)C(=O)C1=C2O (stereo partly drawn)	rCAG binder 63.8, PRMT1 FP inh 31.3 (no result: ALR H2O2 inh) | rCAG bind conf 46.3 | DNA CAG counter 18.5
Cc1cc(C)cc(N(CC(=O)Nc2ccc(Br)cc2)S(=O)(=O)c2c(C)[nH]c(=O)[nH]c2=O)c1	rCAG binder 51 | rCAG bind conf 42 | DNA CAG counter 9.2
CC1=NN(c2ccccc2)C(=O)C1N=Nc1ccc(C)cc1 (stereo not drawn)	none (no result: Rtt109 HAT inh, rCAG binder, PRMT1 FP inh, ABHD5-PLIN5 inh)
Cc1ccc(C)c(NC(=O)c2ccccc2NS(=O)(=O)c2cc([N+](=O)[O-])ccc2C)c1	rCAG binder 39.8 | rCAG bind conf 76.9 | DNA CAG counter 42.9
N#CC1(NC(=O)COC(=O)Cc2c[nH]c3ccccc23)CCCCC1	none (no result: Rtt109 HAT inh, LANA-H2A inh, ALR H2O2 inh)
O=C(NCc1ccccc1)[C@@H]1CCCN1C(=O)[C@H]1CCCN1C(=O)c1ccc(Cl)cc1	none (no result: Rtt109 HAT inh, LANA-H2A inh, ABHD5-PLIN5 inh, ALR H2O2 inh)
Clc1ccc(N2N=C(c3cccs3)CC2c2ccco2)cc1 (stereo not drawn)	none
FC(F)(F)c1cccc(NC(=S)NNC(=S)NCc2ccccc2)c1	rCAG binder 78.5 | rCAG bind conf 63.3 | DNA CAG counter 32.8
Cc1cc(NS(=O)(=O)c2ccc(NC(=O)CSc3nnc(-c4ccco4)n3Cc3ccco3)cc2)nc(C)n1	none
COc1ccc(-c2csc(Nc3ccc(S(=O)(=O)Nc4cc(C)on4)cc3)n2)cc1C	rCAG binder 93, ALR H2O2 inh 99 | rCAG bind conf 82 | DNA CAG counter 43
Cc1nc(C(=O)N2CCc3c([nH]c4ccccc34)C2c2ccccn2)cs1 (stereo not drawn)	none
Cc1cc(NC(=O)CSc2nc(=O)n(CCN(C)C)c3c2CCCC3)no1	none
COC(=O)C1(C(=O)OC)Cc2ccccc2N(S(=O)(=O)c2ccc(C)cc2)C1CC(C)=O (stereo not drawn)	none (no result: Rtt109 HAT inh, LANA-H2A inh, ALR H2O2 inh)
